Source: PubChem
RAD54 branch = inhibitors of human RAD54 branch migration, primary screen, biochemical, fluorescence, single point. AID 602329, 2012. DNA repair and recombination protein RAD54-like (Homo sapiens), Q92698. RAD54 Holliday junction branch migration, FAM/BHQ fluorescence. inhibition, % at 10.4 µM. 360,000 tested, 0.14% active;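 active = mean normalized replicate activity at least 40 and at least half of replicates scoring 40 or more; inconclusive = only one of the two criteria met; inactive = mean below 40 and under half of replicates reaching 40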;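 note: inhibitors cause a drop in the FAM fluorescence signal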
AF4-AF9 inh = inhibitors of AF4 peptide binding to AF9, primary screen, biochemical, AlphaScreen, biotin-AF4 peptide, FLAG-AF9, single point; inhibition, % at 10 µM; 350,000 tested, 0.47% active; AID 651704, 2012; Protein AF-9 (Homo sapiens), P42568;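 active = every replicate reaching a set inhibition limit, whatever the replicate mean, cut at about 25% in these data; inconclusive = mean inhibition reaches that limit but some replicates miss it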
Target sequence (P42568 whole entry, looked up): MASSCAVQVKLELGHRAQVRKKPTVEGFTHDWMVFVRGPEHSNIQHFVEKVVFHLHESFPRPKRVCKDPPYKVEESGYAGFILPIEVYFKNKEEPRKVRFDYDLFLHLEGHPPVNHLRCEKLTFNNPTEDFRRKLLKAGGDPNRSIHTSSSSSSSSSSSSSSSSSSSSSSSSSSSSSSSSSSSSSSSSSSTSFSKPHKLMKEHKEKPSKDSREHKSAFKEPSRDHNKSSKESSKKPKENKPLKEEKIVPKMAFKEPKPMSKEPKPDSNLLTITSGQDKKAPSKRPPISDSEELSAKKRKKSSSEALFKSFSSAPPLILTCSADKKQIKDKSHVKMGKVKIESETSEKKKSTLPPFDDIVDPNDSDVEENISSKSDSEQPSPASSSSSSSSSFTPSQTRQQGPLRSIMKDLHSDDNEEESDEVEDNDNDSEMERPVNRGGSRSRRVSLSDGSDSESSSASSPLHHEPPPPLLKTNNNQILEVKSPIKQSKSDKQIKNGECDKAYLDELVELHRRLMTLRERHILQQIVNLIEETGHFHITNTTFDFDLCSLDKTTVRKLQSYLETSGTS
RAD52 anneal inh = RAD52 DNA annealing inhibitors, primary screen, biochemical, FRET, single point, set 2 | DNA repair protein RAD52 homolog (Homo sapiens), P43351 | recombinant RAD52 DNA annealing, FRET fluorescence | inhibition, % at 18.7 µM | 360,000 tested, 0.46% active;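 active = every replicate showing at least 50% inhibition; inconclusive = mean inhibition at least 50% but not in every replicate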
PGC1a acetyl inh = inhibitors of PGC1a acetylation signal, primary screen, cell-based, U2OS, AlphaScreen, inhibitor mode. AlphaScreen anti-acetyl-lysine; with virally co-expressed GCN5 acetyltransferase. inhibition, % at 15.6 µM. 350,000 tested, 0.17% active;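 active = every replicate shows inhibition of at least 40%; inconclusive = mean inhibition at least 40% but some replicate below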
ERAP1 HTS inh = human ERAP1 aminopeptidase inhibitors, primary screen, biochemical, single point, plate reader; Endoplasmic reticulum aminopeptidase 1 (Homo sapiens), Q9NZ08; recombinant ERAP1, Leu-AMC fluorescence, 60 min; inhibition, % at 10.7 µM; 340,000 tested, 0.15% active; AID 652197, 2013;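 active = mean replicate inhibition of at least 30%, or all replicates individually reaching that 30% level; inactive = mean below 30% and not every replicate reaching it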
INS-1E GSIS act = GLuc luminescence reporter in INS-1E cells, primary screen for activators of glucose-dependent secretion of insulin | INS-1E GLuc reporter insulin secretion, 2-3 h | activation, % at 16.6 µM | 370,000 tested, 0.61% active;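 active = lowest replicate activation of at least 40%, so every replicate reaches that level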
DNA binder FP = DNA-binding compounds via dye displacement, dose response, artefact control for RAD52 inhibitor project, biochemical, fluorescence polarization, cherry-pick. shares compounds with RAD52 anneal inh. Salmon sperm DNA/acridine orange FP displacement. AC50, µM. 1,000 tested, 8% active. AID 652128, 2013;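 active = fitted half-maximal concentration for signal loss at or below twice the highest dose tested, in every separate run, actives reach about 64 µM in these data; inconclusive = runs disagree, or flat partial signal loss, or poor fit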
Large screens that a line does not name were inactive (follow-up assays come after a bar, where shown). Sampled rows, rich in hits. Any-hit rate of the full collection: about 1.4%.

CCOC(=O)C1=C(C)NC(=O)NC1c1ccc(OC(=O)c2ccco2)cc1 (stereo not drawn)	none (no result: AF4-AF9 inh, RAD52 anneal inh, ERAP1 HTS inh, INS-1E GSIS act)
COc1ccc(-c2ccc(C3[C@H]4CNC[C@@H]3N4S(=O)(=O)c3cccc(Cl)c3)cc2)cc1 (stereo partly drawn)	none (no result: RAD54 branch)
COc1cc(COCC(O)CN2CCN(CCN3C(=O)c4cccc5cccc(c45)C3=O)CC2)cc(OC)c1OC (stereo not drawn)	RAD52 anneal inh 85 (no result: RAD54 branch, PGC1a acetyl inh) | DNA binder FP inactive
CC1CCCCN1CCNC(=O)c1cc2c(-c3ccccc3F)nn(C)c2s1 (stereo not drawn)	RAD52 anneal inh 56 | DNA binder FP inactive
COc1ccc(/C=N/NC(=O)c2cc(OC)c(OC)c(OC)c2)cc1CN1CCc2cc(OC)c(OC)cc2C1C (stereo not drawn)	RAD52 anneal inh 53 (no result: RAD54 branch) | DNA binder FP inactive
COc1ccc(-c2nc(CN3CCN(c4cc(C)nc(C)c4)CC3)c(C)o2)c2ccccc12	AF4-AF9 inh 26, RAD52 anneal inh 82 (no result: PGC1a acetyl inh) | DNA binder FP inactive
CN(C)CCc1cc2c(c3c1ccc1ccccc13)OCO2	RAD54 branch 95.5, RAD52 anneal inh 99.9 (no result: INS-1E GSIS act) | DNA binder FP 36.6µM
CO[C@@H]1CN(C)C(=O)c2ccc(NC(=O)Nc3cccc(Cl)c3)cc2OC[C@H](C)N(C(=O)Nc2c(C)noc2C)C[C@H]1C	none (no result: RAD54 branch)
C#CCOCCOCCOCCNc1nc(N2CCN(C(=O)[C@H]([C@@H](C)CC)n3cc([C@@H](N)CO)nn3)CC2)nc(N2CCN(C(=O)[C@H](CCCCN)n3cc([C@@H](N)CC(C)C)nn3)CC2)n1	RAD52 anneal inh 51.6 (no result: RAD54 branch, PGC1a acetyl inh, ERAP1 HTS inh) | DNA binder FP inactive
CCN(CC)CCN(C(=O)c1ccc2ccccc2c1)c1nc2cc3c(cc2s1)OCO3	RAD52 anneal inh 60.9 (no result: PGC1a acetyl inh) | DNA binder FP inactive
CN(C)C(=O)[C@@H]1[C@@H](CO)[C@@H]2Cn3c(ccc(-c4ccccc4F)c3=O)[C@H]1N2C	none
COc1cc(-c2ccc(N3C(c4ccsc4)=Cc4ccc(F)cc4C3c3c[nH]c4ccc(C#N)cc34)cc2)cc(OC)c1OC (stereo not drawn)	RAD52 anneal inh 71 (no result: RAD54 branch, PGC1a acetyl inh) | DNA binder FP inactive
COc1ccc2sc3cccc(NCCN(C)C)c3c(=O)c2c1	RAD52 anneal inh 58.3 (no result: RAD54 branch, PGC1a acetyl inh) | DNA binder FP 38.5µM
CCn1c(C)c(C(C)=O)c(NCc2ccccc2)nc1=S	RAD52 anneal inh 68 | DNA binder FP inactive
Cc1cc(N)ccc1NC(=O)CN1CCCC1	RAD52 anneal inh 101 | DNA binder FP inactive
FC(F)(F)c1ccc(CN2CCN(Cc3ccco3)CC2)cc1	RAD52 anneal inh 97 (no result: PGC1a acetyl inh) | DNA binder FP inactive
CCOC(=O)c1c(C)c(C(=O)OCC)n(C)c1C	none (no result: PGC1a acetyl inh)
COc1ccc(N)cc1NC(=O)CN1CCCC1	RAD52 anneal inh 79 | DNA binder FP inactive
COc1cccc(NC(=O)N(C)C[C@H]2Oc3cc(C#Cc4ccccc4)ccc3S(=O)(=O)N([C@@H](C)CO)C[C@H]2C)c1	none (no result: AF4-AF9 inh, RAD52 anneal inh, ERAP1 HTS inh)
O=C(C[C@@H]1C=C[C@@H](NC(=O)c2ccncc2)[C@@H](CO)O1)NCc1ccncn1	none (no result: RAD54 branch, INS-1E GSIS act)
CCCNC(=O)N(C)C[C@@H]1Oc2ncc(C3=CCCC3)cc2C(=O)N([C@@H](C)CO)C[C@H]1C	none
Cc1noc(C)c1S(=O)(=O)Nc1ccc2c(c1)C(=O)N([C@@H](C)CO)C[C@@H](C)[C@@H](CN(C)Cc1ccc(Cl)c(Cl)c1)OCCCC[C@@H](C)O2	none
S=C(Nc1ccccc1)Nc1ccc2cn[nH]c2c1	none (no result: RAD54 branch)
COc1ccc(/C=N/NC(=O)c2cccnc2)cc1CN1CCc2cc(OC)c(OC)cc2C1C (stereo not drawn)	none (no result: RAD54 branch)
C#CCOCCOCCOCCNc1nc(N2CCN(C(=O)[C@H]([C@@H](C)CC)n3cc([C@@H](N)CC(C)C)nn3)CC2)nc(N2CCN(C(=O)[C@H]([C@@H](C)CC)n3cc([C@@H](N)CC(C)C)nn3)CC2)n1	none (no result: INS-1E GSIS act)
CCc1c(-c2ccccc2)ncn1Cc1cccc(-c2ccccc2)c1	none (no result: RAD54 branch, PGC1a acetyl inh)
COc1ccc2c3c([nH]c2c1)[C@@H](CO)N(Cc1nccs1)CC31CN(C(=O)C2CCCCC2)C1	none (no result: RAD54 branch, AF4-AF9 inh, RAD52 anneal inh, PGC1a acetyl inh, ERAP1 HTS inh)
CCCCCCCCCCCCC/C=C/[C@@H](O)[C@@H](N)CO	RAD52 anneal inh 55 (no result: INS-1E GSIS act) | DNA binder FP inactive
N#Cc1ccc(-c2ccc(C3[C@H]4CNC[C@@H]3N4C(=O)NC3CCCCC3)cc2)cc1 (stereo partly drawn)	none (no result: RAD54 branch, AF4-AF9 inh, RAD52 anneal inh, ERAP1 HTS inh)
C[C@@H]1CN([C@@H](C)CO)C(=O)c2cccc(NC(=O)CCCCCC(=O)Nc3ccccc3N)c2O[C@H]1CN(C)CC1CCCCC1	none (no result: RAD54 branch)
OCCCCNCc1ccc(OCc2ccc(Cl)cc2Cl)cc1	RAD52 anneal inh 65.6 | DNA binder FP inactive
CCc1c(C2CC2)ncn1Cc1cccc(-c2ccccc2)c1	RAD52 anneal inh 77.5 (no result: RAD54 branch, PGC1a acetyl inh) | DNA binder FP inactive
O=C(C[C@H]1C[C@@H]2c3cc(NC(=O)Nc4ccccc4)ccc3O[C@@H]2[C@H](CO)O1)NCC(F)(F)F	none
N#Cc1cc2cc3c(cc2nc1NCCNC(=S)NCCCN1CCOCC1)OCO3	RAD52 anneal inh 72 (no result: RAD54 branch) | DNA binder FP inactive
CCCCCCCOC(=O)C[N+](C)(C)CCOC1CC2CCC1(C)C2(C)C (stereo not drawn)	RAD52 anneal inh 85, INS-1E GSIS act 433 (no result: RAD54 branch, PGC1a acetyl inh) | DNA binder FP inactive
O=C(NCCCN1CCOCC1)NC1CCCCC1	none (no result: AF4-AF9 inh, RAD52 anneal inh, ERAP1 HTS inh, INS-1E GSIS act)
CCN(CC)CCCN(C(=O)c1ccco1)c1nc(-c2ccc(C)cc2)cs1	RAD52 anneal inh 52 | DNA binder FP inactive
Cc1cccc(C(=O)NC(=S)NNC(=O)Cc2ccccc2)c1	none (no result: RAD54 branch, PGC1a acetyl inh)
COc1ccc2c3c([nH]c2c1)[C@H](CO)N(Cc1nccs1)CC31CCN(Cc2cncnc2)CC1	none (no result: RAD54 branch)
COc1cc2c(oc(=O)c3cc(C)cc(OC)c32)c2c(C3OC(C)C(O)C(C)(O)C3O)ccc(O)c12 (stereo not drawn)	RAD52 anneal inh 73.3 (no result: RAD54 branch, INS-1E GSIS act) | DNA binder FP inactive
CC(=NNC(N)=S)c1ccc2cc3c(cc2c1)OCO3	none (no result: PGC1a acetyl inh)
CCCN(C)C[C@H]1OCCCC[C@H](C)Oc2ccc(NS(C)(=O)=O)cc2C(=O)N([C@H](C)CO)C[C@H]1C	none (no result: RAD54 branch, AF4-AF9 inh, RAD52 anneal inh, ERAP1 HTS inh)
